# Assays:
# [1] = target: Sphingosine kinase 1 (Homo sapiens) (UniProt Q9NYA1); settings: at 1 µM;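 also: mean SPHK1 inhibition value reported from the GSK PKIS kinase panel screen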
# [2] = target: T1, Sphingosine kinase 2 (Homo sapiens) (UniProt Q9NRA0); settings: at 0.1 µM
# T1 sequence (whole entry): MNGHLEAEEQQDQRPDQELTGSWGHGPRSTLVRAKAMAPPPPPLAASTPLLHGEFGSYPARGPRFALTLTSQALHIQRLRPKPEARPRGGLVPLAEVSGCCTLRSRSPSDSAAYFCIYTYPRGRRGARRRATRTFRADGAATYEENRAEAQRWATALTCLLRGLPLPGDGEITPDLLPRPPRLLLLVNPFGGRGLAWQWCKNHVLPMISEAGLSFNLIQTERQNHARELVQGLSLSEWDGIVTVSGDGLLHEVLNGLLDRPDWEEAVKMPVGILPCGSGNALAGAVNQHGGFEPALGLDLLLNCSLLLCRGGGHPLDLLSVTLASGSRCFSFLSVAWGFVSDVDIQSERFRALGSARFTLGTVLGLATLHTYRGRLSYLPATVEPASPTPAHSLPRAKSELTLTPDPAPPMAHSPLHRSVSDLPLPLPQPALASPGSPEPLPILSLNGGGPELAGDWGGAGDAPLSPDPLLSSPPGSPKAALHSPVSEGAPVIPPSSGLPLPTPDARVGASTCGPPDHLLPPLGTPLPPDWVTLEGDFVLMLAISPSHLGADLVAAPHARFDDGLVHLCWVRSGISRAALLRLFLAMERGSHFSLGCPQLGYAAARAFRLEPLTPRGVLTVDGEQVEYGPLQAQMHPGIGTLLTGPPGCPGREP
# [3] = target: T1, Sphingosine kinase 2 (Homo sapiens); settings: at 1 µM
# [4] = target: Casein kinase II subunit alpha (Homo sapiens) (UniProt P68400); settings: at 0.1 µM
# Chain of Casein kinase II subunit alpha (Homo sapiens) (P68400 whole entry, looked up): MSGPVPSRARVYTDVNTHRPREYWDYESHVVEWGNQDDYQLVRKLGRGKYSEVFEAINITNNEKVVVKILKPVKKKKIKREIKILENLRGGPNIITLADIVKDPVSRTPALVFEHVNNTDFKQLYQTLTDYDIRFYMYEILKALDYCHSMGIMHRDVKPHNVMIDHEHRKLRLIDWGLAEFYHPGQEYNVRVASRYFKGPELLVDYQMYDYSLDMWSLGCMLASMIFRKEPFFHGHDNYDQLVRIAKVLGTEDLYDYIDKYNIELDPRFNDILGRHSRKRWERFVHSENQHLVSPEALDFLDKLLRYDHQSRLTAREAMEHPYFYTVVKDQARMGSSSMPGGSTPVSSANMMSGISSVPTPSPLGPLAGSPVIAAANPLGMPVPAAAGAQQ
# [5] = target: Casein kinase II subunit alpha (Homo sapiens) (UniProt P68400); settings: at 1 µM
# [6] = target: T2, Inhibitor of nuclear factor kappa-B kinase subunit alpha (Homo sapiens) (UniProt O15111); settings: at 0.1 µM
# T2 sequence (whole entry): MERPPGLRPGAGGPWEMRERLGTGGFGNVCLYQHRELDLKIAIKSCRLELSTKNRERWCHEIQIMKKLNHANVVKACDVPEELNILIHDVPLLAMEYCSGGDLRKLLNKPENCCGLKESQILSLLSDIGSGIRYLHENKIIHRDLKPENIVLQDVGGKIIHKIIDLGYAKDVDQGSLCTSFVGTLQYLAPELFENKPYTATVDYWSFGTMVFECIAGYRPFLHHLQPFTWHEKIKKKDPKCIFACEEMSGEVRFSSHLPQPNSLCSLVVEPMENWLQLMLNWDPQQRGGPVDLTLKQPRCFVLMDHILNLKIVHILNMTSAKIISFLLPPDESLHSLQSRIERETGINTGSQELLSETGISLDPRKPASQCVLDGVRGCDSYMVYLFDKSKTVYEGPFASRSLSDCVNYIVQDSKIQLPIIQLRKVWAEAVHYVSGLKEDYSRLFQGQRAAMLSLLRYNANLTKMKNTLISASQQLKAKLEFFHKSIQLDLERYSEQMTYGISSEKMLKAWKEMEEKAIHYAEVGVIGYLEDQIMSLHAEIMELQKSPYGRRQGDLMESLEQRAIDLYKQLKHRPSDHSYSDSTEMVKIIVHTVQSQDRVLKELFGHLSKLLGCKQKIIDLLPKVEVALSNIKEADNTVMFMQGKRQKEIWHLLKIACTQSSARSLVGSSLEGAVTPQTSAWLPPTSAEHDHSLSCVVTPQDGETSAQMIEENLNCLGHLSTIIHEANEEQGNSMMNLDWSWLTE
# [7] = target: T2, Inhibitor of nuclear factor kappa-B kinase subunit alpha (Homo sapiens); settings: at 1 µM
# [8] = target: T3, Inhibitor of nuclear factor kappa-B kinase subunit beta (Homo sapiens) (UniProt O14920); settings: at 0.1 µM
# T3 sequence (whole entry): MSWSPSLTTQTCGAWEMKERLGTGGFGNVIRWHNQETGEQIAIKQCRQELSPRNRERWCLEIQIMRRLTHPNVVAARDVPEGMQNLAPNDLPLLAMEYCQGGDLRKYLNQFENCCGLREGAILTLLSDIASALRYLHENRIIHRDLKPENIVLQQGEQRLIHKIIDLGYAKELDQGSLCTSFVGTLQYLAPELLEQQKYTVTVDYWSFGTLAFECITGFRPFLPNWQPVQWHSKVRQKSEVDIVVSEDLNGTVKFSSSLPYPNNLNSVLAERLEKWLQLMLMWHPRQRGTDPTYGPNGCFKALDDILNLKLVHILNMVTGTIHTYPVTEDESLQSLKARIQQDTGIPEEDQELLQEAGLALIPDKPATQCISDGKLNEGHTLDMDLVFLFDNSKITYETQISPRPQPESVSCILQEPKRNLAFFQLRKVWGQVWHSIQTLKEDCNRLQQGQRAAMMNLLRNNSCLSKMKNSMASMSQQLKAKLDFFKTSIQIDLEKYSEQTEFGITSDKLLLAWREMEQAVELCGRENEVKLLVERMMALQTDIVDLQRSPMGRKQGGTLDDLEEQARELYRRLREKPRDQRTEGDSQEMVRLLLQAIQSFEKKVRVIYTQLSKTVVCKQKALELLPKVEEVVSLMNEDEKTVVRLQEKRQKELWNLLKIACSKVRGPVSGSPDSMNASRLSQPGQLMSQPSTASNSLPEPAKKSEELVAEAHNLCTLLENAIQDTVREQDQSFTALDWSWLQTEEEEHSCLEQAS
# [9] = target: T3, Inhibitor of nuclear factor kappa-B kinase subunit beta (Homo sapiens); settings: at 1 µM
# [10] = target: T4, Inhibitor of nuclear factor kappa-B kinase subunit epsilon (Homo sapiens) (UniProt Q14164); settings: at 0.1 µM
# T4 sequence (whole entry): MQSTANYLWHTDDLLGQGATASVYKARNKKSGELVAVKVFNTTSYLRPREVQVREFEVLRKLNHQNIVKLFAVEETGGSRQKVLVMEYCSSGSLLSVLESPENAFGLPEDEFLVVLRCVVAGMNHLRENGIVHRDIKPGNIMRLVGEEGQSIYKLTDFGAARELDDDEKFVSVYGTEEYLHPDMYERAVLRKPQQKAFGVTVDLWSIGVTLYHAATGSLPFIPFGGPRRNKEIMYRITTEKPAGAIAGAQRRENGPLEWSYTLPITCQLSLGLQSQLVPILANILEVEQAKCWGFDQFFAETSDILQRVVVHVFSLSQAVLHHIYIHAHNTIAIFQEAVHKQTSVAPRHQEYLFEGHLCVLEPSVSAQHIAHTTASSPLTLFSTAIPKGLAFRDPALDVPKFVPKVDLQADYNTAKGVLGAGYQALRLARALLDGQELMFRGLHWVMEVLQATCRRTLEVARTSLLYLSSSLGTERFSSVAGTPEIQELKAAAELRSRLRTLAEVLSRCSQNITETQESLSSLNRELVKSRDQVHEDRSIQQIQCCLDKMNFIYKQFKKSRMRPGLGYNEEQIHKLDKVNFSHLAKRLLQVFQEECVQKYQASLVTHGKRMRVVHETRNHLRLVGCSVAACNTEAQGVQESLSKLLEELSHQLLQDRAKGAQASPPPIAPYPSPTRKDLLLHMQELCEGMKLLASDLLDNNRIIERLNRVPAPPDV
# [11] = target: T4, Inhibitor of nuclear factor kappa-B kinase subunit epsilon (Homo sapiens); settings: at 1 µM
# [12] = target: T5, Serine/threonine-protein kinase Nek1 (Homo sapiens) (UniProt Q96PY6); settings: at 0.1 µM
# T5 sequence (whole entry): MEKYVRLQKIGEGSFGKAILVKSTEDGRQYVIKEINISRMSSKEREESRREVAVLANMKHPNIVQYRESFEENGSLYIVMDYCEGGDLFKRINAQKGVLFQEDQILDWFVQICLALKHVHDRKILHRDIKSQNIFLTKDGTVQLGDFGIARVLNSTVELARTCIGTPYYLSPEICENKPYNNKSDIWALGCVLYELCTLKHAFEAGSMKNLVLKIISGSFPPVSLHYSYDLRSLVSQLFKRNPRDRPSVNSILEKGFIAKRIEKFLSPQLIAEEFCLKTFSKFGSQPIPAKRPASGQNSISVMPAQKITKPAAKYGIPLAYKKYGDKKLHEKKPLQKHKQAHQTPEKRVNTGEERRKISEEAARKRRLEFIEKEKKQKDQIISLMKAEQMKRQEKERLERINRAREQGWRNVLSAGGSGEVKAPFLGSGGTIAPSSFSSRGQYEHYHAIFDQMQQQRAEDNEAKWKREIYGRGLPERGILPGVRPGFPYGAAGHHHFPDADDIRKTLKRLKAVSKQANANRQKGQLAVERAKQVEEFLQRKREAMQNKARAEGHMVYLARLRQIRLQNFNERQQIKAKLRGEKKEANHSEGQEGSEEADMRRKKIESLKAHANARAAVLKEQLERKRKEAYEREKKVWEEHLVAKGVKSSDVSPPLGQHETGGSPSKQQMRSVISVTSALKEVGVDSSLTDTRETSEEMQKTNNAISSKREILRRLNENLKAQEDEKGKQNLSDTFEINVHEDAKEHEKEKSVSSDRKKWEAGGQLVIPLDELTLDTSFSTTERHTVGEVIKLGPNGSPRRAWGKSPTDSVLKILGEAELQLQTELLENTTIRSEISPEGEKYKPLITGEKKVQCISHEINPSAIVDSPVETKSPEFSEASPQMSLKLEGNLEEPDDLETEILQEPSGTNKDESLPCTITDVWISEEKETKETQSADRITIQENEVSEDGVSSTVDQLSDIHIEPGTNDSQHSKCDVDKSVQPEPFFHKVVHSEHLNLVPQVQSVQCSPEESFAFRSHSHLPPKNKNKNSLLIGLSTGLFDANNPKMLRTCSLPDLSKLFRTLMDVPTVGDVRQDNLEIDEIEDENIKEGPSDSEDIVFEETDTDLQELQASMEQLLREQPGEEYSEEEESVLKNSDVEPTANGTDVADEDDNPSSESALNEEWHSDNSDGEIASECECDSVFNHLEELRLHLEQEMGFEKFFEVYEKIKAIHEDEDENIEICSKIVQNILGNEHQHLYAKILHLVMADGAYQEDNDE
# [13] = target: T5, Serine/threonine-protein kinase Nek1 (Homo sapiens); settings: at 1 µM
# [14] = target: T6, Serine/threonine-protein kinase Nek2 (Homo sapiens) (UniProt P51955); settings: at 0.1 µM
# T6 sequence (whole entry): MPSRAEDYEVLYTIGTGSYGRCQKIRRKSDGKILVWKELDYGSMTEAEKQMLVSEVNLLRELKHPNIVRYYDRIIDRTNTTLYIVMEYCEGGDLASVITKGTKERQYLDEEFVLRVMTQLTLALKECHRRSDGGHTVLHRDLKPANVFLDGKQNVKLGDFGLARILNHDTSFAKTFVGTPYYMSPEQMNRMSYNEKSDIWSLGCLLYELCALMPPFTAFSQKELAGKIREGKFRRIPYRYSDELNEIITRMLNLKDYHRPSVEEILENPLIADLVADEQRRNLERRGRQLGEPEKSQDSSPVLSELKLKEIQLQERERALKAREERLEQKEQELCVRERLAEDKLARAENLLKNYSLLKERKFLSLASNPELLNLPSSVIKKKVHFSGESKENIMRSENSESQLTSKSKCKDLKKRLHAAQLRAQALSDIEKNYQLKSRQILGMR
# [15] = target: T6, Serine/threonine-protein kinase Nek2 (Homo sapiens); settings: at 1 µM
# [16] = target: Serine/threonine-protein kinase Nek6 (Homo sapiens) (UniProt Q9HC98); settings: at 0.1 µM
# Chain of Serine/threonine-protein kinase Nek6 (Homo sapiens) (Q9HC98 whole entry): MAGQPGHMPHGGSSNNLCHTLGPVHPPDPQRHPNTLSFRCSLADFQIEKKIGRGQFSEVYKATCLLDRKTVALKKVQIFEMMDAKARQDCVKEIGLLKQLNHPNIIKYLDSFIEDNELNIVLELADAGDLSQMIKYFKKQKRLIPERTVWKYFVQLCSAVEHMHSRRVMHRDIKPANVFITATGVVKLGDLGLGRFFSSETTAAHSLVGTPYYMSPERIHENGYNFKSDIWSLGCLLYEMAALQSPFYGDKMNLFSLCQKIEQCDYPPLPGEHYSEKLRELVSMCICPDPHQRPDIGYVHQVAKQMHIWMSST
# [17] = target: Serine/threonine-protein kinase Nek6 (Homo sapiens) (UniProt Q9HC98); settings: at 1 µM
# [18] = target: Serine/threonine-protein kinase Nek7 (Homo sapiens) (UniProt Q8TDX7); settings: at 0.1 µM
# Chain of Serine/threonine-protein kinase Nek7 (Homo sapiens) (Q8TDX7 whole entry, looked up): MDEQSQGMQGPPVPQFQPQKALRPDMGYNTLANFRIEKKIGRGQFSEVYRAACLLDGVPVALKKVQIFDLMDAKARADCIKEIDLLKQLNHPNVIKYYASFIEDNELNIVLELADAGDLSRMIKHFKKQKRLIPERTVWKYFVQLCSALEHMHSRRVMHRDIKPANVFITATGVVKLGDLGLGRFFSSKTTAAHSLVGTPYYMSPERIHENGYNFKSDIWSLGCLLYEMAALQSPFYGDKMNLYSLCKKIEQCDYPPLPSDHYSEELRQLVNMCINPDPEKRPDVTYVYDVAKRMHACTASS
# [19] = target: Serine/threonine-protein kinase Nek7 (Homo sapiens) (UniProt Q8TDX7); settings: at 1 µM
# [20] = target: T7, Serine/threonine-protein kinase Nek9 (Homo sapiens) (UniProt Q8TD19); settings: at 0.1 µM;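 also: reported value is the mean percent inhibition of NEK9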
# T7 sequence (whole entry): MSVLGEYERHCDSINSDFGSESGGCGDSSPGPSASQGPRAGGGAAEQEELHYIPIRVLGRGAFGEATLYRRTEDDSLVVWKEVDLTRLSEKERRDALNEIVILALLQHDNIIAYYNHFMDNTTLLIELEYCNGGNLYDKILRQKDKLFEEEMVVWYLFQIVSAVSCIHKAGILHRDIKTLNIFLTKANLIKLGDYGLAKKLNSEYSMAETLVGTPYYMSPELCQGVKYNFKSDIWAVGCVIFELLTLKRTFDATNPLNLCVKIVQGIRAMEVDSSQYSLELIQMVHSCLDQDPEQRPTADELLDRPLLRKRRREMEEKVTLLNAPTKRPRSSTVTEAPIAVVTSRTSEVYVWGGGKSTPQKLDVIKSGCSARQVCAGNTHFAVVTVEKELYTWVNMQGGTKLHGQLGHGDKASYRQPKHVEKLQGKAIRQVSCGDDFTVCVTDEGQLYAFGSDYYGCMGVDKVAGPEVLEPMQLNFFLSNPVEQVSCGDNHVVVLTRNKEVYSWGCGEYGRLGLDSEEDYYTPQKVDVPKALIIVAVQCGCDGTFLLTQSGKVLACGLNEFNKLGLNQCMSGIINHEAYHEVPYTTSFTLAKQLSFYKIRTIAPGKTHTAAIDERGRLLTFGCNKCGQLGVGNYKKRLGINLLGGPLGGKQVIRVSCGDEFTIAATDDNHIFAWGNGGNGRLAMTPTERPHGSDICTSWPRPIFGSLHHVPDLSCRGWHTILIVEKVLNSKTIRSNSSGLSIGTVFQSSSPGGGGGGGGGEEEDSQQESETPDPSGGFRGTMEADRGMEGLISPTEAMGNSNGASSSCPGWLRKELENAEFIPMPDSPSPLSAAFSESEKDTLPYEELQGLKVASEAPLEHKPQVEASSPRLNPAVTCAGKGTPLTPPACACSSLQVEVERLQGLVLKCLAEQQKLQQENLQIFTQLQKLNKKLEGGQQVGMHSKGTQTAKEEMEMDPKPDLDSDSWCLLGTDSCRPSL
# Chain of Sphingosine kinase 1 (Homo sapiens) (Q9NYA1 whole entry): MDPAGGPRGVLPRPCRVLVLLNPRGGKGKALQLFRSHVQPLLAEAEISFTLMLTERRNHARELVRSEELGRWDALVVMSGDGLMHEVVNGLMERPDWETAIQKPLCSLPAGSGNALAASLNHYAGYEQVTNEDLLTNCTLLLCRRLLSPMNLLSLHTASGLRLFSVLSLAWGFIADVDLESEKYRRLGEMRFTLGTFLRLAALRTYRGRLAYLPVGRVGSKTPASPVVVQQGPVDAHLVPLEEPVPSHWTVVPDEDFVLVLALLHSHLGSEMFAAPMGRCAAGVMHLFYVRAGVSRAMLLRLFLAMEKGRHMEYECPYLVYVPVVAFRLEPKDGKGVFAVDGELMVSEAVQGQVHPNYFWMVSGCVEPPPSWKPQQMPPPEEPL
smiles,measurement,setting,value
Fc1cccc(COc2ccc(Nc3ncncc3C#Cc3ccccc3)cc2Cl)c1,inhibition,[1],-2.79%
same,inhibition,[2],-1.37%
same,inhibition,[3],0.98%
same,inhibition,[4],4.56%
same,inhibition,[5],11.3%
same,inhibition,[6],6.1%
same,inhibition,[7],4.54%
same,inhibition,[8],8.5%
same,inhibition,[9],9.35%
same,inhibition,[10],7.72%
same,inhibition,[11],8.55%
same,inhibition,[12],3.31%
same,inhibition,[13],4.09%
same,inhibition,[14],5.61%
same,inhibition,[15],4.52%
same,inhibition,[16],1.91%
same,inhibition,[17],3.93%
same,inhibition,[18],2.36%
same,inhibition,[19],2.64%
same,inhibition,[20],10.8%
